Reference: PubChem BioAssay (NCATS)
Records with an inconclusive call do not appear. The source made the active and inactive calls. Calls come from the whole dose curve; as a rule, active = well fitted cell-killing curve with a large enough effect; inconclusive = small, poorly fitted or top-dose-only effect, or effect the other way; inactive = no such curve, though single readings can be large or run the other way.

How the values were obtained:
[1] = Quantitative High-Throughput drug screen in 47 multiple myeloma cell lines against the NCATS MIPE library collection: OCIMY7_PLB cell viability assay (AID 1918987); details: OCI-MY7 myeloma viability, CellTiter-Glo ATP, 48 h; series mostly up to 45.8 µM; note: nearly all actives have a fitted effect of over 65% in size
Outline: (§1)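 Myeloma cells (500/well) treated with MIPE 4.0 compounds for 48 h at 37 °C, 5% CO2. Viability read as ATP via CellTiter-Glo luminescence after 5 min at RT; DMSO-only wells = 100%, media-only = 0% viability.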

[2] = Quantitative High-Throughput drug screen in 47 multiple myeloma cell lines against the NCATS MIPE library collection: OCIMY5_PLB cell viability assay (AID 1918988); details: OCI-MY5 myeloma viability, ATP luminescence, 48 h; series mostly up to 45.8 µM; note: nearly all actives have a fitted effect of over 65% in size
Outline: as §1

[3] = Quantitative High-Throughput drug screen in 47 multiple myeloma cell lines against the NCATS MIPE library collection: OPM1_PLB cell viability assay (AID 1918989); details: CellTiter-Glo, 48 h; series mostly up to 45.8 µM; note: nearly all actives have a fitted effect of over 40% in size
Outline: as §1

[4] = Quantitative High-Throughput drug screen in 47 multiple myeloma cell lines against the NCATS MIPE library collection: SKMM1_PLB cell viability assay (AID 1919863); details: SKMM1 myeloma viability, CellTiter-Glo ATP, 48 h; viability: stronger effect = lower value; note: nearly all actives have a fitted effect of over 35% in size
Outline: as §1

[5] = Quantitative High-Throughput drug screen in 47 multiple myeloma cell lines against the NCATS MIPE library collection: U266_ATCC cell viability assay (AID 1919864); details: U266 myeloma viability, CellTiter-Glo ATP luminescence, 48 h; series mostly up to 45.8 µM; note: nearly all actives have a fitted effect of over 35% in size
Outline: as §1

[6] = Quantitative High-Throughput drug screen in 47 multiple myeloma cell lines against the NCATS MIPE library collection: XG6_PLB cell viability assay (AID 1919865); details: XG6 myeloma viability, CellTiter-Glo ATP luminescence, 48 h; series mostly up to 45.8 µM; note: nearly all actives have a fitted effect of over 40% in size
Outline: as §1

[7] = Quantitative High-Throughput drug screen in 47 multiple myeloma cell lines against the NCATS MIPE library collection: KMS34_JCRB cell viability assay (AID 1918985); details: KMS34 myeloma viability, CellTiter-Glo ATP luminescence, 48 h; series mostly up to 45.8 µM; note: nearly all actives have a fitted effect of over 40% in size
Outline: as §1

[8] = Quantitative High-Throughput drug screen in 47 multiple myeloma cell lines against the NCATS MIPE library collection: XG1_PLB cell viability assay (AID 1919866); details: CellTiter-Glo ATP, 48 h; series mostly up to 45.8 µM; note: nearly all actives have a fitted effect of over 35% in size
Outline: as §1

[9] = Quantitative High-Throughput drug screen in 47 multiple myeloma cell lines against the NCATS MIPE library collection: UTMC2_PLB cell viability assay (AID 1919868); details: CellTiter-Glo ATP luminescence, 48 h; viability (% of DMSO control): at 45.8 µM (top of the series); note: nearly all actives have a fitted effect of over 55% in size
Outline: as §1

[10] = Quantitative High-Throughput drug screen in 47 multiple myeloma cell lines against the NCATS MIPE library collection: VP6_DJ cell viability assay (AID 1919867); details: ATP luminescence, 48 h; series mostly up to 45.8 µM; note: nearly all actives have a fitted effect of over 40% in size
Outline: as §1
Potency is the fitted concentration of half-maximal effect.

Cc1ccc(NC(=O)c2cccc(C(C)(C)C#N)c2)cc1Nc1ccc2ncn(C)c(=O)c2c1
active: Potency [1] 0.935 µM | Potency [2] 16.6 µM | Potency [3] 14.8 µM | Potency [4] 1.66 µM | Potency [5] 18.7 µM | Potency [6] 5.26 µM

C[C@]1(c2nc3c(C(N)=O)cccc3[nH]2)CCCN1
active: Potency [1] 5.26 µM
inactive: Potency [3]

CC(C)NCC(O)COc1ccc(COCCOC(C)C)cc1 (centres undefined)
inactive: Potency [7] | Potency [5] | Potency [6] | Potency [8] | Potency [9]

CCc1cncnc1N1CCN(Cc2nc3ccc(C(F)(F)F)cc3[nH]2)CC1
active: Potency [1] 23.5 µM | Potency [2] 23.5 µM | Potency [3] 18.7 µM | Potency [4] 18.7 µM | Potency [5] 6.62 µM | Potency [8] 10.5 µM | Potency [9] 18.7 µM

CS(=O)(=O)c1cccc(CNc2nc(Nc3ccc4c(c3)CCC(=O)N4)ncc2C(F)(F)F)c1
active: Potency [1] 14.8 µM | Potency [3] 18.7 µM | Potency [4] 20.9 µM | Potency [5] 18.7 µM | Potency [6] 8.33 µM | Potency [8] 11.8 µM | Potency [10] 5.26 µM | Potency [9] 11.8 µM

Clc1ccc(Nc2nnc(Cc3ccncc3)c3ccccc23)cc1
active: Potency [1] 3.32 µM | Potency [2] 6.62 µM | Potency [6] 2.09 µM | Potency [10] 23.5 µM

CCN(CC)CCCC(C)Nc1ccnc2cc(Cl)ccc12 (centres undefined)
active: Potency [8] 10.5 µM | Potency [10] 11.8 µM
inactive: Potency [7] | viability [4] 95.1%

O=C(Nc1nc2ccccc2n1CCN1CCOCC1)c1cccc([N+](=O)[O-])c1
active: Potency [1] 1.87 µM | Potency [2] 5.9 µM | Potency [5] 14.8 µM | Potency [6] 1.32 µM | Potency [8] 4.18 µM

O=C(Nc1ccc(F)c(C(F)(F)F)c1)Nc1nnc(-c2ccncc2)s1
active: Potency [2] 2.35 µM | Potency [3] 13.2 µM | Potency [4] 8.33 µM | Potency [10] 4.18 µM
inactive: Potency [1]

CN(C)C(=O)c1ccc(S(=O)(=O)c2ccc(NC(=O)[C@@](C)(O)C(F)(F)F)c(Cl)c2)cc1
inactive: Potency [3] | viability [4] 99.9% | Potency [5]
active: Potency [1] 11.8 µM | Potency [8] 3.32 µM

OCCn1cc(-c2cnc3nnn(Cc4ccc5ncccc5c4)c3n2)cn1
inactive: Potency [1] | Potency [3] | Potency [6] | Potency [8] | Potency [9]
active: Potency [4] 16.6 µM | Potency [5] 2.09 µM

CC[C@H](Nc1ncnc2nc[nH]c12)c1nc2cccc(F)c2c(=O)n1-c1ccccc1
active: Potency [1] 4.69 µM | Potency [2] 20.9 µM | Potency [3] 14.8 µM | Potency [4] 16.6 µM | Potency [9] 5.9 µM

CC(C)C[C@H](NC(=O)[C@@H](O)[C@H](N)Cc1ccccc1)C(=O)O
active: Potency [1] 20.9 µM | Potency [3] 16.6 µM | Potency [4] 26.4 µM | Potency [5] 23.5 µM | Potency [6] 20.9 µM | Potency [8] 20.9 µM | Potency [9] 23.5 µM

O=C(C=Cc1ccc(/C=C/C(=O)Nc2ccc(C3=NCCN3)cc2)cc1)Nc1ccc(C2=NCCN2)cc1
inactive: Potency [7] | viability [4] 118% | Potency [6] | Potency [8] | Potency [10]

CCCC(CCC)C(=O)O
inactive: Potency [7] | viability [4] 126%
active: Potency [6] 26.4 µM | Potency [8] 20.9 µM | Potency [10] 18.7 µM

COc1cccc2cc(-c3nc(C4CCC(C(=O)O)CC4)n4ncnc(N)c34)[nH]c12 (centres undefined)
active: Potency [1] 4.18 µM | Potency [2] 1.32 µM | Potency [3] 2.35 µM | Potency [4] 1.87 µM | Potency [5] 0.296 µM | Potency [6] 0.418 µM | Potency [8] 0.148 µM | Potency [10] 0.833 µM | Potency [9] 0.235 µM

COCCNCCCn1c(C(=O)CF)c(-c2ccc(C)cc2)c2c(N)ncnc21
inactive: Potency [5]
active: Potency [7] 16.6 µM

CCOc1cc(C=C2C(=O)N(c3ccccc3)N=C2C)cc(Cl)c1OCC(=O)OC
active: Potency [1] 3.72 µM | Potency [3] 23.5 µM
inactive: viability [4] 106%

CCOC(=O)C1=C[C@]2(CC)CCCN3CCc4c(n1c1ccccc41)[C@@H]32
active: Potency [1] 9.35 µM | Potency [2] 13.2 µM | Potency [3] 8.33 µM | Potency [4] 26.4 µM | Potency [5] 16.6 µM | Potency [8] 6.62 µM | Potency [10] 9.35 µM | Potency [9] 9.35 µM

CCOC(=O)N1CCC(=C2c3ccc(Cl)cc3CCc3cccnc32)CC1
inactive: Potency [9]
active: Potency [7] 26.4 µM | Potency [4] 20.9 µM | Potency [5] 33.2 µM

OCCC#Cc1nc(-c2ccc(F)cc2)c(-c2ccncc2)n1CCCc1ccccc1
inactive: viability [4] 114% | Potency [5]
active: Potency [1] 5.26 µM | Potency [3] 18.7 µM | Potency [8] 18.7 µM

O=C1CCCC2=C1C(c1[nH]ncc1Cl)N=C(Nc1nc3ccccc3o1)N2 (centres undefined)
active: Potency [1] 8.33 µM | Potency [2] 23.5 µM | Potency [3] 10.5 µM | Potency [4] 10.5 µM | Potency [5] 14.8 µM | Potency [6] 23.5 µM | Potency [8] 2.96 µM | Potency [10] 0.0935 µM

Cn1c(=O)c(F)c(Nc2ccc(I)cc2F)c2c(=O)n(C[C@@H](O)CO)cnc21
inactive: Potency [7] | Potency [8]
active: Potency [5] 9.35 µM

Cc1ccc(-n2nc(C(C)(C)C)cc2NC(=O)Nc2ccc(OCCN3CCOCC3)c3ccccc23)cc1
active: Potency [1] 2.96 µM | Potency [2] 20.9 µM | Potency [3] 26.4 µM | Potency [5] 23.5 µM | Potency [6] 3.32 µM | Potency [10] 10.5 µM | Potency [9] 4.18 µM
